# From ChEMBL document CHEMBL3988442, “University of Dundee, Small-Polar-MMV Screening Library” (2021)
# Out of some 69,000 compounds screened, about 1,000 (1.4%) showed an effect of 50% or more. This is one part of a sample in which strong results are shown more often than they occur.
# Tested on: Leishmania donovani
# Assay: Leishmania intramacrophage assay
# Format: functional, organism-based
# Parameters: scale not given: in the data most compounds retested in dose-response had high values
smiles,measurement,setting,value
O=C([C@@H]1CCCO1)N1CCOCC2(CCN(Cc3cccnc3)C2)C1 (some centres undefined),Percent Effect,"30.3 µM, […]",28.44%
CSCC1CCN(C(=O)c2ccccc2NCc2cccnc2)C1 (centres undefined),Percent Effect,"30.3 µM, […]",-38.07%
Cc1cc(C)cc(C(=O)NCCS(=O)(=O)N2CCSCC2)c1,Percent Effect,"30.3 µM, […]",-32.85%
Fc1cccc(Nc2nc(N3CCCC3)nc3c2CNCC3)c1,Percent Effect,"30.3 µM, […]",99.78%
Cc1nc(CN2CCCC(NCCOc3ccccc3)C2)no1 (centres undefined),Percent Effect,"30 µM, 30.03 µM",33.1%
CC(Nc1ncnc2c1CCNC2)c1ccc(C(C)(C)C)cc1 (centres undefined),Percent Effect,"30.3 µM, […]",88.55%
Cc1noc(C)c1CN(C)C(=O)c1nc(N2CCCC2)ncc1Cl,Percent Effect,"30.3 µM, […]",-8.961%
CCc1cc(N2CCC(NCCc3nc(C)c(C)s3)CC2)nc(C)n1,Percent Effect,"30.3 µM, […]",22.72%
CN[C@@H](CO)C(=O)NCc1cc2n(n1)CCCN(C1CCCCC1)C2,Percent Effect,"30.3 µM, […]",3.405%
Cc1csc(NC(=O)c2cnc(C3CCCN3)cn2)n1.Cl (centres undefined),Percent Effect,"30.3 µM, […]",7.514%
CCC(C)NC(=O)Cc1c(C)nc2c(c1C)c(=O)[nH]n2C (centres undefined),Percent Effect,"30 µM, 30.03 µM",-5.579%
COc1cc(C(=O)N2CCCC(CNS(C)(=O)=O)C2)cc(OC)c1C (centres undefined),Percent Effect,"30 µM, 30.03 µM",16.86%
CN(C)CC1CN(Cc2ccc(F)cc2)Cc2nccn2C1.O=C(O)C(F)(F)F.O=C(O)C(F)(F)F (centres undefined),Percent Effect,"30.3 µM, […]",6.472%
Clc1cccc(CNC2CCN(CCc3ccncc3)CC2)c1,Percent Effect,"30.3 µM, […]",59.66%
Cc1cccc(CNC2CCN(CCc3ccncc3)CC2)c1C,Percent Effect,"30.3 µM, […]",74.34%
CSc1ccc(CNC2CCN(CCc3ccncc3)CC2)cc1,Percent Effect,"30.3 µM, […]",85.89%
CCCN1CCC(NCc2ccncc2)CC1,Percent Effect,"30.3 µM, […]",-7.602%
N#Cc1ccc(CNC2CCN(CCc3ccncc3)CC2)cc1,Percent Effect,"30.3 µM, […]",19.38%
c1cc(CCN2CCC(NCc3ccsc3)CC2)ccn1,Percent Effect,"30.3 µM, […]",31.06%
CC(NC1CCN(CCc2ccncc2)CC1)c1cnn(C(C)C)c1 (centres undefined),Percent Effect,"30.3 µM, […]",6.548%
COC(=O)C(O)C1CCN(CCc2ccncc2)CC1 (centres undefined),Percent Effect,"30.3 µM, […]",9.422%
Oc1cccc(CNC2CCN(CCc3ccncc3)CC2)c1,Percent Effect,"30.3 µM, […]",7.34%
COc1ccc(CNC2CCN(CCc3ccncc3)CC2)cc1O,Percent Effect,"30 µM, 30.03 µM",9.899%
Cc1ccc(CNC2CCN(CCc3ccncc3)CC2)s1,Percent Effect,"30 µM, 30.03 µM",45.1%
Cc1ccc(CNC2CCN(CCc3ccncc3)CC2)cc1C,Percent Effect,"30 µM, 30.03 µM",92.66%
CC1(c2ccccc2)CCC(=O)N(CCN2CCCOC2=O)C1 (centres undefined),Percent Effect,"30.3 µM, […]",-24.18%
CN(C)C(=O)CN1CCN(C(=O)c2cnn(-c3ccccc3Cl)c2)CC1,Percent Effect,30 µM,13.32%
CC(C)Cc1ccc(S(=O)(=O)Nc2ccc(=O)n(C)c2)cc1,Percent Effect,"30 µM, 30.03 µM",40.75%
CCOCCN1CCN(c2ccc(C#N)cn2)CC1CC (centres undefined),Percent Effect,"30.3 µM, […]",26.65%
COCCN1CCC(NCc2ccc(Cl)cc2)C1 (centres undefined),Percent Effect,30 µM,10.13%
Fc1ccc(CNC2CCN(CCc3ccncc3)CC2)cc1F,Percent Effect,"30.3 µM, […]",73.28%
CC(CNC1CCN(Cc2ccncc2)CC1)c1ccc(F)cc1F (centres undefined),Percent Effect,"30.3 µM, […]",10.91%
Cc1ccc(S(=O)(=O)N2CCN(CCCO)CC2)s1,Percent Effect,"30.3 µM, […]",55.51%
COc1cccc(CN2CCCC3(CCN(C(=O)[C@H]4CCCO4)C3)C2)c1 (some centres undefined),Percent Effect,"30 µM, 30.03 µM",29.96%
Cc1cncc(C(=O)N2CCC3(CC2)NC(=O)CC3c2ccccc2)c1.O=C(O)C(F)(F)F (centres undefined),Percent Effect,"30.3 µM, […]",4.194%
CC(C)OCCC(=O)NS(=O)(=O)N1CCOc2ccccc21,Percent Effect,"30.3 µM, […]",-11.14%
Cc1ccc2c(n1)N(CCN(C)C)CCN(C(=O)c1cscn1)C2.O=C(O)C(F)(F)F.O=C(O)C(F)(F)F,Percent Effect,"30.3 µM, […]",4.389%
Cc1nnc(N2CCO[C@H]3[C@@H](OCc4ccccn4)CC[C@@H]32)s1.O=C(O)C(F)(F)F.O=C(O)C(F)(F)F,Percent Effect,"30.3 µM, […]",-5.183%
Cc1nnc([C@@]23CCO[C@@H]2CCN(S(=O)(=O)c2cccnc2)C3)o1,Percent Effect,"30.3 µM, […]",17.24%
CC1c2ncc(COCC3CC3)n2CCN1C.O=C(O)C(F)(F)F (centres undefined),Percent Effect,"30.3 µM, […]",11.79%
CN(C)c1ncc(-c2cc(C(=O)N3CCCC3)n(CC3CC3)c2)cn1,Percent Effect,"30.3 µM, […]",-11.64%
COCCCNC(=O)Cc1nc(-c2ccncc2)n[nH]1,Percent Effect,"30.3 µM, […]",-25.69%
CC(Cc1cncs1)Nc1ncnc2cccc(F)c12 (centres undefined),Percent Effect,"30.3 µM, […]",50.92%
COc1cccc(CN2CCCC3(CCN(C(=O)c4ccco4)C3)C2)c1 (centres undefined),Percent Effect,"30 µM, 30.03 µM",53.43%
Cc1cc(C)n(CC2CCCCN2CC(=O)N(C)Cc2ccco2)n1 (centres undefined),Percent Effect,"30.3 µM, […]",-27.36%
COc1ccc2c(ccn2CC(=O)NC[C@@H]2CCCN3CCCC[C@H]23)c1,Percent Effect,"30.3 µM, […]",29.51%
COc1cccc(CN2C[C@@H]3COC[C@]3(CNC(=O)C3CC3)C2)c1.O=C(O)C(F)(F)F,Percent Effect,"30.3 µM, […]",43.72%
Cc1[nH]c2ccc(C#N)cc2c1CCNc1ncnc2c1CCNCC2,Percent Effect,"30.3 µM, […]",16.81%
CCS(=O)(=O)CCNC1CCN(c2nc3ccc(Cl)cc3s2)CC1,Percent Effect,"30.3 µM, […]",66.16%
